# According to PMC7862700, “An all-to-all approach to the identification of sequence-specific readers for epigenetic DNA modifications on cytosine”:
# Columns and labels:
# Assay in all cases: DAPPL (digital affinity profiling via proximity ligation, sequencing); 10 mM Tris-HCl pH 7.5, 50 mM NaCl, 1 mM DTT, 4% glycerol, room temperature, 30 min; GST-TFs on glutathione beads, 16-mer random dsDNA library, 0.1% formaldehyde crosslink after washing; high values mean tight binding
# FEV = target: T1, FEV (Homo sapiens, UniProt Q99581 1-238); conditions: protein: recombinant; tags: N-terminal GST; dsDNA, one strand shown
# T1 sequence: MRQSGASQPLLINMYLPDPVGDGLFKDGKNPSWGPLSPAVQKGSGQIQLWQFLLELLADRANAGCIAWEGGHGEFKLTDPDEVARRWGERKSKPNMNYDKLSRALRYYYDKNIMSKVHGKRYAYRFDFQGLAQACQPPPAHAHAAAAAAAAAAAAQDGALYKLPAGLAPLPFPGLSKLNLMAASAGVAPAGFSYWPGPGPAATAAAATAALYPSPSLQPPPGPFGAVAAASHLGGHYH
# How it was run: (§1)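 Binding signal is each hexamer's read frequency for a factor divided by its frequency in the tag-only sample. The factors were GST-fused human transcription factors from yeast, captured on glutathione beads, DNA-barcoded and pooled with that sample. Pools were incubated with 200 nmole of a random double-stranded 16-mer DNA library in Tris/NaCl/DTT/glycerol buffer at room temperature for 30 min, then washed, crosslinked with 0.1% formaldehyde, proximity-ligated with BsaI/T4 ligase (1 h, 37 °C), PCR-amplified and sequenced on an Illumina NextSeq500.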
# ETV5 = ETV5 (Homo sapiens, UniProt P41161 1-510); conditions: protein: recombinant; tags: N-terminal GST; dsDNA, one strand shown
# How it was run: as §1
# HSF1 = HSF1 (Homo sapiens, UniProt Q00613 1-529); conditions: protein: recombinant; tags: N-terminal GST; chain copies: 3; dsDNA, one strand shown
# How it was run: as §1
# SPIC = target: T2, SPIC (Homo sapiens, UniProt Q8N5J4 1-248); conditions: protein: recombinant; tags: N-terminal GST; dsDNA, one strand shown
# T2 sequence: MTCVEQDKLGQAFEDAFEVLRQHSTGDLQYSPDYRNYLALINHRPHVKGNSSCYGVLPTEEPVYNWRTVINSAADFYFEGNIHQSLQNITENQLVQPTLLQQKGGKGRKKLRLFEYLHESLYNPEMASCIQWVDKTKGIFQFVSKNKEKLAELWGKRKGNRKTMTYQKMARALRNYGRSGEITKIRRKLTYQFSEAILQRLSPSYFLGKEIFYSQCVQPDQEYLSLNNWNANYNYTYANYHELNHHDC
# How it was run: as §1
# ELF4 = ELF4 (Homo sapiens, UniProt Q99607 1-663); conditions: protein: recombinant; tags: N-terminal GST; dsDNA, one strand shown
# How it was run: as §1
# ELK4 = target: T3, ELK4 (Homo sapiens, UniProt P28324-2 1-405); conditions: protein: recombinant; tags: N-terminal GST; dsDNA, one strand shown
# T3 sequence: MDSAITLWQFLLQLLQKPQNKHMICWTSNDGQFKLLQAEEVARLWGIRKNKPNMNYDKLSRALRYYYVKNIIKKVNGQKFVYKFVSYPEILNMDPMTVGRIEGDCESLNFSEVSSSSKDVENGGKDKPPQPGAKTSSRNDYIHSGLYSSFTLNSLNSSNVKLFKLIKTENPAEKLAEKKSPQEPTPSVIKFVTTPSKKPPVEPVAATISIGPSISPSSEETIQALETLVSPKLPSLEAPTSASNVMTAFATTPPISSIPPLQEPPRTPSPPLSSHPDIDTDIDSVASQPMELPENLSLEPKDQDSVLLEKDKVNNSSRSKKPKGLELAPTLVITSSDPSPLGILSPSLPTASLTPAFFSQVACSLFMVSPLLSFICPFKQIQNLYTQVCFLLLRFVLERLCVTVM
# How it was run: as §1
# ETV2 = target: T4, ETV2 (Homo sapiens, UniProt O00321 1-342); conditions: protein: recombinant; tags: N-terminal GST; dsDNA, one strand shown
# T4 sequence: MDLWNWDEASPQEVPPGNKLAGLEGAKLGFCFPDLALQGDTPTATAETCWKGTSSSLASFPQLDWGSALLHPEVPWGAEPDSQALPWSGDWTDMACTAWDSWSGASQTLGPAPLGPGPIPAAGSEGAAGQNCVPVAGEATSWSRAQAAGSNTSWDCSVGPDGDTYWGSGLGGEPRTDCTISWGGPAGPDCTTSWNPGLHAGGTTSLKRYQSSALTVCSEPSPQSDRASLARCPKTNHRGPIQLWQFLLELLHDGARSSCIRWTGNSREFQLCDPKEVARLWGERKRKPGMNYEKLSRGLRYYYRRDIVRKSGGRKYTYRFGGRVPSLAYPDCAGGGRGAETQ
# How it was run: as §1
# ELF3 = target: T5, ELF3 (Homo sapiens, UniProt P78545 1-371); conditions: protein: recombinant; tags: N-terminal GST; dsDNA, one strand shown
# T5 sequence: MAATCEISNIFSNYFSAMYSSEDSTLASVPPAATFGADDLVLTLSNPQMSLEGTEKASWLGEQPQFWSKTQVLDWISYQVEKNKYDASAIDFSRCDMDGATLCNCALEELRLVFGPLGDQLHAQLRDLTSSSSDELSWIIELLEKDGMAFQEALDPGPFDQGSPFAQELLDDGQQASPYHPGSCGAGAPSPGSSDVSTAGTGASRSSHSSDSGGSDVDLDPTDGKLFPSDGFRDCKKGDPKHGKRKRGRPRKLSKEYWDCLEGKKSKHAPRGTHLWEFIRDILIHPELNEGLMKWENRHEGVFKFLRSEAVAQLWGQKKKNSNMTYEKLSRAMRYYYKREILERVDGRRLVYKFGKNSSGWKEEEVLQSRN
# How it was run: as §1
# CRX = CRX (Homo sapiens, UniProt O43186 1-299); conditions: protein: recombinant; tags: N-terminal GST; dsDNA, one strand shown
# How it was run: as §1
# ETV1 = ETV1 (Homo sapiens, UniProt P50549 1-477); conditions: protein: recombinant; tags: N-terminal GST; dsDNA, one strand shown
# How it was run: as §1
# ERF = target: T6, ERF (Homo sapiens, UniProt P50548 1-548); conditions: protein: recombinant; tags: N-terminal GST; dsDNA, one strand shown
# T6 sequence: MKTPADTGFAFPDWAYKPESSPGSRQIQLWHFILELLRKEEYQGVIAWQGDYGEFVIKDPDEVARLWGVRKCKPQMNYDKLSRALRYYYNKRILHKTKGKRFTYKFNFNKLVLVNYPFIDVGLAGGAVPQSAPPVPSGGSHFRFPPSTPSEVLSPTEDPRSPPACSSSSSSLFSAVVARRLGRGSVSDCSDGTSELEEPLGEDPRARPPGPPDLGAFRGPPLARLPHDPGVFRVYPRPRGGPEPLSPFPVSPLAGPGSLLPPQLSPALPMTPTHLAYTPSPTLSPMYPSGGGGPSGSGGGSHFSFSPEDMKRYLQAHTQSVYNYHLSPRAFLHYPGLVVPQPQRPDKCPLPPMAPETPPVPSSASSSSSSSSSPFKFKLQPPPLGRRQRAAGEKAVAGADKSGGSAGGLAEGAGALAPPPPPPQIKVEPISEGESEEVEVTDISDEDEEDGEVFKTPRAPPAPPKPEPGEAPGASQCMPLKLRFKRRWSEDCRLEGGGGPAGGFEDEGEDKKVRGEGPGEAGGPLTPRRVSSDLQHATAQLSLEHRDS
# How it was run: as §1
# ETV3L = target: T7, ETV3L (Homo sapiens, UniProt Q6ZN32 1-361); conditions: protein: recombinant; tags: N-terminal GST; dsDNA, one strand shown
# T7 sequence: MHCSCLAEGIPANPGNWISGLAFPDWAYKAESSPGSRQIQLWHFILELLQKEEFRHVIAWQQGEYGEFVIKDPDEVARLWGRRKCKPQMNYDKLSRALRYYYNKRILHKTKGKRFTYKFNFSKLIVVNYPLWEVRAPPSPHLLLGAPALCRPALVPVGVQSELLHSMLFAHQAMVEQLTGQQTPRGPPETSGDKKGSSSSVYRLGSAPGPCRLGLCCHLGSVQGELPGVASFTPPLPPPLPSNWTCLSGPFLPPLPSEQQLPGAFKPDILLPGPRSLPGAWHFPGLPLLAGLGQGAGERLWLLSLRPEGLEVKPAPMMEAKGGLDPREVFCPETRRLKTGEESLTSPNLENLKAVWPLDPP
# How it was run: as §1
# ETS2 = target: T8, ETS2 (Homo sapiens, UniProt P15036 1-469); conditions: protein: recombinant; tags: N-terminal GST; dsDNA, one strand shown
# T8 sequence: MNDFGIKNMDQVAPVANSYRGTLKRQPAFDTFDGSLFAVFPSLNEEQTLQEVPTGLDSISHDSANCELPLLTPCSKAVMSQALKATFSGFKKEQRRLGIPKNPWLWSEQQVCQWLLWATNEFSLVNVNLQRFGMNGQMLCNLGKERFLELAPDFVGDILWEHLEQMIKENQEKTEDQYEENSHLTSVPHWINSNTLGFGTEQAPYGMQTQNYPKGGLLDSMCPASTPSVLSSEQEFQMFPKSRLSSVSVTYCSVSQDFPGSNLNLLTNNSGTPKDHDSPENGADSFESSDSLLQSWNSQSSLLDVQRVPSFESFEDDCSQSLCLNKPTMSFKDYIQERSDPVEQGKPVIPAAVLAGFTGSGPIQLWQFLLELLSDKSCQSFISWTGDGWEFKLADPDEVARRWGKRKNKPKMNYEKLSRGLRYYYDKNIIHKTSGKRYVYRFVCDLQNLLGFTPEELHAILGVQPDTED
# How it was run: as §1
# SPDEF = target: T9, SPDEF (Homo sapiens, UniProt O95238 1-335); conditions: protein: recombinant; tags: N-terminal GST; dsDNA, one strand shown
# T9 sequence: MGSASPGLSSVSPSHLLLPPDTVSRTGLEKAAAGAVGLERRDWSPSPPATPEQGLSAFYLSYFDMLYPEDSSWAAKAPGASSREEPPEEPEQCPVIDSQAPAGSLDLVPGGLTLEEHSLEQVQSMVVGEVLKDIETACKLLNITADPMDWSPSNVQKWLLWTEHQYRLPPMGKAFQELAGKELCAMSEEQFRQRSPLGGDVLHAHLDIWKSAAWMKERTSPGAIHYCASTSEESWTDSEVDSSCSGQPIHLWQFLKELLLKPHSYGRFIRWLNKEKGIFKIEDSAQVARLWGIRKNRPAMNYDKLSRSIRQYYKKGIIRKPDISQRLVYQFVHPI
# How it was run: as §1
# ETV7 = target: T10, ETV7 (Homo sapiens, UniProt Q9Y603 1-341); conditions: protein: recombinant; tags: N-terminal GST; dsDNA, one strand shown
# T10 sequence: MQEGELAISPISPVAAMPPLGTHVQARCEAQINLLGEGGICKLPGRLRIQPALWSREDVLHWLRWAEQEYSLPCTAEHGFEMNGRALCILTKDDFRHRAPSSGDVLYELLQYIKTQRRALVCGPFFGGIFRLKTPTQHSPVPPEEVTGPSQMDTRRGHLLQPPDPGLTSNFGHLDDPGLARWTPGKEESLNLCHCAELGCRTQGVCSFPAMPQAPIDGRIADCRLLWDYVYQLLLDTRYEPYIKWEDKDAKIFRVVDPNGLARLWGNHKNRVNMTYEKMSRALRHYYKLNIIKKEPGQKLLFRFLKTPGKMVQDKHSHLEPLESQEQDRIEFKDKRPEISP
# How it was run: as §1
# ELF5 = target: T11, ELF5 (Homo sapiens, UniProt Q9UKW6-2 1-255); conditions: protein: recombinant; tags: N-terminal GST; dsDNA, one strand shown
# T11 sequence: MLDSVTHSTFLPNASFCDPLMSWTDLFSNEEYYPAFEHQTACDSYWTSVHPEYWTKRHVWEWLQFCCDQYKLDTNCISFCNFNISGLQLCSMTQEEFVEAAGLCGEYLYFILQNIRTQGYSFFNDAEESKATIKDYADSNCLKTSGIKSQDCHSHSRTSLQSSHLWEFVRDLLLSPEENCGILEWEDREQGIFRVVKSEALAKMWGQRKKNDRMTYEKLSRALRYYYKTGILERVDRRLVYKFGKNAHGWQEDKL
# How it was run: as §1
# ETV3 = target: T12, ETV3 (Homo sapiens, UniProt P41162-2 1-143); conditions: protein: recombinant; tags: N-terminal GST; dsDNA, one strand shown
# T12 sequence: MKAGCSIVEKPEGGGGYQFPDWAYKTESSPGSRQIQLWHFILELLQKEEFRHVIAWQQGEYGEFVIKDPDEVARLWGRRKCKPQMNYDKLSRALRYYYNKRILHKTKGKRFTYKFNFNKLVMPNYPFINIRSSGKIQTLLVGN
# How it was run: as §1
# ETV6 = ETV6 (Homo sapiens, UniProt P41212 1-452); conditions: protein: recombinant; tags: N-terminal GST; dsDNA, one strand shown
# How it was run: as §1
# Chain of ETV6 (P41212 whole entry): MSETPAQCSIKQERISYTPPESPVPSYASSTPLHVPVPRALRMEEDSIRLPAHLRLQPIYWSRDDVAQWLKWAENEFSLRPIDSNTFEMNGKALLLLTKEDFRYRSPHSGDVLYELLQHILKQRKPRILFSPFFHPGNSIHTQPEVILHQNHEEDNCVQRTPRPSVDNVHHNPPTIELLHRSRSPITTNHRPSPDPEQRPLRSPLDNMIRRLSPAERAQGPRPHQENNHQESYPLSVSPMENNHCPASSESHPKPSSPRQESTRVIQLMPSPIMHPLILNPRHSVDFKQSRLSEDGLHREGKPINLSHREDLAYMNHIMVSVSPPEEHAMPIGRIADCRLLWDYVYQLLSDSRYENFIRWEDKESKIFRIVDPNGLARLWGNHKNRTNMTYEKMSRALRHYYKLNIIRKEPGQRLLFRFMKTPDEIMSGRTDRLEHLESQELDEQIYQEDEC
# Chain of ETV5 (P41161 whole entry): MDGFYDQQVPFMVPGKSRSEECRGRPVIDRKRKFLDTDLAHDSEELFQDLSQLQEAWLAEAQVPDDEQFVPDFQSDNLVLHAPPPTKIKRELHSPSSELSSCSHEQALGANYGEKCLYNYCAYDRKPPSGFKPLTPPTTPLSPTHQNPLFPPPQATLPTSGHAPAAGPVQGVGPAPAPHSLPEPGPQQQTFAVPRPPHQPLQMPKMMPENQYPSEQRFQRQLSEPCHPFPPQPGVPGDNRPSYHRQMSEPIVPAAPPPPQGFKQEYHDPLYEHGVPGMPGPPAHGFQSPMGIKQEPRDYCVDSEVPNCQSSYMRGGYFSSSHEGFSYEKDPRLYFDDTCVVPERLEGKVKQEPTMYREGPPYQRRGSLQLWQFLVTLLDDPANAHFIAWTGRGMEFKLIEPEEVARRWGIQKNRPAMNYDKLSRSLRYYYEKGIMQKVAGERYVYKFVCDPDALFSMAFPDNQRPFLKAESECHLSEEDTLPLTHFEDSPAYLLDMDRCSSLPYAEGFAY
# Chain of CRX (O43186 whole entry): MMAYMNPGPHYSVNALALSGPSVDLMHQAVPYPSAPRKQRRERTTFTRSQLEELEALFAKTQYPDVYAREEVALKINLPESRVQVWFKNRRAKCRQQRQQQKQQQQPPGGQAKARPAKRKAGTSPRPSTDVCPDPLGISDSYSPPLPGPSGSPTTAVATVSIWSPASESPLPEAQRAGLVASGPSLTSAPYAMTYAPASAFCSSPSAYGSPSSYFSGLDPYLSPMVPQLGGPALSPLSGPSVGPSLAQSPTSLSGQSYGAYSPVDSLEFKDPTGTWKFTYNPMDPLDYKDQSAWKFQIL
# Chain of HSF1 (Q00613 whole entry): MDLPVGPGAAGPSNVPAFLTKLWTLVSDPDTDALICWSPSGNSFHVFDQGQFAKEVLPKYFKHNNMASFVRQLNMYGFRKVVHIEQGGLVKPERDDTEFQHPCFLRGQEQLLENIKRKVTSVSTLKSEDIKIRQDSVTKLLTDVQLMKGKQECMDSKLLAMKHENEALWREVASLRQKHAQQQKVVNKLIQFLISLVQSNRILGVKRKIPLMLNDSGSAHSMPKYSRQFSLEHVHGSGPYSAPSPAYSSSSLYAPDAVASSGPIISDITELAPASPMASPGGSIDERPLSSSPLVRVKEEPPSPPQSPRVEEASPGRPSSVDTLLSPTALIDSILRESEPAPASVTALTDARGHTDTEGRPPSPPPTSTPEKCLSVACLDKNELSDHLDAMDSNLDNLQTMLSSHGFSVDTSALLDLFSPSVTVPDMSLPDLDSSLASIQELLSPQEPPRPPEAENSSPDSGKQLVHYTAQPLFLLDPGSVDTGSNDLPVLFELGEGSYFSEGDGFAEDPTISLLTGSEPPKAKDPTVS
# Chain of ETV1 (P50549 whole entry): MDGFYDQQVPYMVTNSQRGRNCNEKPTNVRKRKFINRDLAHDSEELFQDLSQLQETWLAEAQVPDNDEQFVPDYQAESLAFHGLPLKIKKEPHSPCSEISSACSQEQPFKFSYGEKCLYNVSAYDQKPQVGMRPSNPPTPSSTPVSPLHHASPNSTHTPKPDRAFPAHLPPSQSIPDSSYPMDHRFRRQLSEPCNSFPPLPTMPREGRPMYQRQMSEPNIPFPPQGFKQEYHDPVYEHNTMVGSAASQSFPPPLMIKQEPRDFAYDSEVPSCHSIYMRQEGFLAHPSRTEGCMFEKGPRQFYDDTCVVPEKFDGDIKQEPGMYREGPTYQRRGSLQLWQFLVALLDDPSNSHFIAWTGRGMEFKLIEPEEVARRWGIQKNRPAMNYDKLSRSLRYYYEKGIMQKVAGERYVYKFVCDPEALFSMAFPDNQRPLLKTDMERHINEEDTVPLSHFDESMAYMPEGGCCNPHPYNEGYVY
# Chain of ELF4 (Q99607 whole entry): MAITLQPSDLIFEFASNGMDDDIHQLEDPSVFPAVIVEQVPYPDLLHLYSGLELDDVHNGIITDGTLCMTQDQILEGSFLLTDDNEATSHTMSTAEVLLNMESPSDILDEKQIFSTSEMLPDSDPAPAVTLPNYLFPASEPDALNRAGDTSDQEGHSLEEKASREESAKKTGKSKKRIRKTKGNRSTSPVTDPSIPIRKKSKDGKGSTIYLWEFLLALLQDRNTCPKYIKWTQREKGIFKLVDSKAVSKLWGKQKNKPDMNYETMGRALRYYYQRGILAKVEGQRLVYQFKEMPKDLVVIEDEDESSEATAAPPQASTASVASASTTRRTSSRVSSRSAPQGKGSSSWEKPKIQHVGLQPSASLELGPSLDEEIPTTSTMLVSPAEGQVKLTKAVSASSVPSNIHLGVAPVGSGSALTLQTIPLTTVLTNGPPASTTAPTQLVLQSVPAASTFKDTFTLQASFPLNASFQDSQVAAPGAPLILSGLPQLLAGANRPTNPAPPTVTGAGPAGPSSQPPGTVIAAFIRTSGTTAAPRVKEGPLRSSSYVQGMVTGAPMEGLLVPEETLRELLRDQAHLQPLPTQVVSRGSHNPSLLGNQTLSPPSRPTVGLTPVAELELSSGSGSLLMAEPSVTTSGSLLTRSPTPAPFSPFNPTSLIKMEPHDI
sequence,measurement,setting,value
TATTTC,binding signal,FEV,"2.32 fold enrichment (6-mer frequency, TF over GST control)"
same,binding signal,ETV5,"2.13 fold enrichment (6-mer frequency, TF over GST control)"
same,binding signal,HSF1,"1.69 fold enrichment (6-mer frequency, TF over GST control)"
same,binding signal,SPIC,"2.38 fold enrichment (6-mer frequency, TF over GST control)"
same,binding signal,ELF4,"2.01 fold enrichment (6-mer frequency, TF over GST control)"
same,binding signal,ELK4,"2.24 fold enrichment (6-mer frequency, TF over GST control)"
same,binding signal,ETV2,"2.11 fold enrichment (6-mer frequency, TF over GST control)"
same,binding signal,ELF3,"2.09 fold enrichment (6-mer frequency, TF over GST control)"
same,binding signal,CRX,"1.64 fold enrichment (6-mer frequency, TF over GST control)"
same,binding signal,ETV1,"2.14 fold enrichment (6-mer frequency, TF over GST control)"
same,binding signal,ERF,"1.86 fold enrichment (6-mer frequency, TF over GST control)"
same,binding signal,ETV3L,"2.06 fold enrichment (6-mer frequency, TF over GST control)"
same,binding signal,ETS2,"2.23 fold enrichment (6-mer frequency, TF over GST control)"
same,binding signal,SPDEF,"2 fold enrichment (6-mer frequency, TF over GST control)"
same,binding signal,ETV7,"2.2 fold enrichment (6-mer frequency, TF over GST control)"
same,binding signal,ELF5,"2.66 fold enrichment (6-mer frequency, TF over GST control)"
same,binding signal,ETV3,"2.23 fold enrichment (6-mer frequency, TF over GST control)"
same,binding signal,ETV6,"2.54 fold enrichment (6-mer frequency, TF over GST control)"
